± gives the standard deviation of the averaged measurements. Whole data set: some 25,000 sequences, median “ln(normalized median fluorescence intensity)” near 7.9, cut for the highest 2% near 11. The sample as a whole holds a higher share of the highest values than the screen did.
The sequences below were run on PfAP2-I AP2 domain 3 (GST-tagged) (assay: gcPBM binding intensity (ln(normalized median fluorescence intensity)); higher = stronger DNA binding).
Summary of the method: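 Binding intensity values are the highest Masliner-normalised natural-log median intensity among replicate spots of either probe orientation. The binding step lasted 1 h in 1× PBS with 1% milk, 0.2 mg/ml BSA, 0.5% salmon testes DNA and 0.03% Triton X-100, using GST-tagged P. falciparum DNA-binding domains expressed in E. coli on an Agilent 4 × 180k array of primer-extended double-stranded 36-bp intergenic genomic probes plus negative controls. Alexa488 anti-GST antibody and a 488 nm scan detected bound protein.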

Sequence	gcPBM binding intensity (ln)
ATTTACCCTTGCCATGCACACTTTTTTATAGAAAAT [CACACA_site5857]	8.95 ± 0.44
TAAATTATATTATGCACACTTAAAAATATATTTAAC [CACACA_site3512]	10.4 ± 0.49
CATTAACAAATAAATGCACACATATATATAAATAAT [CACACA_site7892]	9.51 ± 0.35
AACATTTATATAAAAGAACACACATATAAAATATTA [CACACA_site9199]	7.62 ± 0.61
AATCTAATATAATGCACACATAAAAAAAAATCAAAC [CACACA_site3633]	11.1 ± 0.94
AGTAGTCTGGAGAAAAGTACATAGTATCTGGTAGCT [XGTACX_site2027]	7.98 ± 0.52
ATAATTTCATAATACGTGCACATAATATATAAAAAA	11.385 ± 0.007
ACAATGAAATATTCATGTACATATAAATAATAGTGT [XGTACX_site3762]	7.93 ± 0.42
AAGAAGAGTTATTGTAGTACATTTTTAAATGTAATA [XGTACX_site7664]	7.73 ± 0.34
AAAAAAAAATAATATTGTACACACATAAATTCTTTG [XGTACX_site4315]	7.51 ± 0.47
AAAAATAAAGAAACAGGTACGCATATATTAAGATAT [XGTACX_site8097]	7.98 ± 0.78
TTTTTTTTTTATTGTACATGCAAAAAATTCCACACA [TGCATGCA_site279]	8.31 ± 0.32
AATATATTTTTATATTGTACAAAAGAAAAAAAATAT [XGTACX_site1689]	8.05 ± 0.48
TGTAAAATATAAAAAGTGCATTTCTTTTAATATGAT	9.96 ± 0.19
TACATATTTAAATACTGTACTCAAAAGAATTGTGCA [XGTACX_site2250]	8.11 ± 0.11
TTTTTTTTTTTTAATGCACACAATATATAATATGTA [CACACA_site3694]	11.2 ± 0.4
AGAGGAAAAATAAAAGGAAAAAAGAAAATAATATTG [CACACA_negctrl_site852]	7.45 ± 0.73
TAAATGAGAAGGACTGCACACTAAAATGGAAGGAGA [CACACA_site8449]	8.23 ± 0.71
TTTTTTATTTTGTGCACACACATAAAAATATATATA [CACACA_site761]	11.2 ± 0.31
TAAAAAATTAATAAAGTGCATAAATATTACAATATT	10.3 ± 0.4
TAATATATATAACAAGTGCAAAAAAATATAGATATT [GTGCAC_site9625]	9.38 ± 0.33
TAATAATTTATAATAGTGCATTTGATTTTAAAAATA	9.81 ± 0.51
ATGTAGAAGTAATGCACACATATGTATATATATATA [CACACA_site2494]	10.9 ± 0.63
TATGTACACCCATATACACACCTCTATAATATATAT [CACACA_site4563]	8.38 ± 0.18

Sequence	gcPBM binding intensity (ln)
ATTTTTCTAAAATACTGTACAAAGGTGCATAAAAAG [XGTACX_site4425]	11.8 ± 0.87
TTTTTAAAATATTTAACACACAATTATAATGCATAA [CACACA_site3932]	8.885 ± 0.035
GTACATTATATATATACACACATACATAATAAAGAA [CACACA_site5528]	8.12 ± 0.23
TACTTTTCTTAAAGATGTACGTTTTAAAAATAAAAT [XGTACX_site14]	7.81 ± 0.2
CGTATATCACCAACTAGTACATATAAATAAATAAAT [XGTACX_site8837]	7.92 ± 0.5
TAAATTAATAAACAAGTGCATATATATATATATATA	10 ± 0.49
TATAAATATACAAAGGTGCATAAAAAGTTATGTTTT [GTGCAC_site9832]	11.2 ± 0.26
AGTAGATTTTTATTAGTGCATTTTATACTACAAAAA	9.71 ± 0.24
CATTATCATGTTTTTTGTACTCATAATAAAAAGCAG [XGTACX_site2056]	8.03 ± 0.21
TAAATTTAGAAACACACACACATATATATATATATA [CACACA_site847]	9.36 ± 0.38
ATTATAAAAGAATTTTTTTTTATTTCATTAAAATAT [CACACA_negctrl_site1137]	7.09 ± 0.47
GTGCATAAATCATACACACACACATATATATATATA [CACACA_site2423]	10.4 ± 0.67
TTAATTTATTTATGCACACATATATAATTACCCATA [CACACA_site682]	10.2 ± 0.67
TTTTTGTAAAATAAACGTACAAAACAATTGTTCATT [XGTACX_site6537]	7.82 ± 0.4
ATAATTATTCTTATGGTGCACTGAATATACATGTTG [GTGCAC_site9760]	11.1 ± 0.47
TATTTCACTTTTTGTCTGCACTAAAATTTTATGGTA	9.46 ± 0.32
TTTAATTTGATAGACACATGCACACGTGCAATACTT [TGCATGCA_site777]	10.95 ± 0.021
ACATATTATTCAAGTGCACACTTTATATTTATGATT [CACACA_site3295]	9.715 ± 0.035
TTAAAAGTAAGCAAAGTGCATATAACAAAAGTAAAG	10.01 ± 0.092
CATATATAAAATATATGTACTTATAGAACATAATTT [XGTACX_site1936]	7.3 ± 0.35
AAAATTTAATATAATGCACACATAAAAAAAAAATCA [CACACA_site7882]	11.2 ± 0.76
TTTTCCATAAGAATTACACACAGAAAGGATAAGTAT [CACACA_site105]	8.04 ± 0.73
AATTATACGAAATAAAACTTAATAGACAAAAAATTA [CACACA_negctrl_site1384]	7.54 ± 0.63
AATAAAAATAATATAGTGCATAATATAAGGAAAAAA	11.1 ± 0.49

Sequence	gcPBM binding intensity (ln)
ATTTTTTTACTGTAACCATATTTTTCCCTTTTATTC [CACACA_negctrl_site1143]	7.95 ± 0.79
TTATTTTTGTTTTGAAGTACAAAAAAATATATTCTT [XGTACX_site6416]	7.63 ± 0.34
TATTATTATTGTTGATGTACATTTAATATAATATAT [XGTACX_site4482]	7.7 ± 0.38
GAATAAAAAAAAAAAAAAATTTATTTTATAATAAAA [CACACA_negctrl_site1514]	7.24 ± 0.49
AAAACAAACAAAAAAAAAAAAAAAAATATCAATCTA [TGCATGCA_negctrl_site203]	7.01 ± 0.52
AGGATATAAAGTTGTGCATGTCAAGTGCACCGTATT [TGCATGCA_site451]	11 ± 0.35
ATTTTCTTTCTATGCACACGCACGTATTTGCACCCA [CACACA_site3350]	11.5 ± 0.39
ATTTTATGAAATGTTGCACACAAAAAACAACATGTT [CACACA_site8408]	8.95 ± 0.092
ATATATATATATATATGTACATACATACAATCATAT [XGTACX_site6410]	9.38 ± 0.54
TTATATTTAGTATATGCACACTTTATGTTTGTTATT [CACACA_site5163]	9.29 ± 0.21
AACATATTGGATTTAGTGCACATATATATCATAATA	11.5 ± 0.29
AATGTACGTTTTATAACACACACACTAATAAAAAAA [CACACA_site9286]	8.23 ± 0.36
TTTTTAACGTATAAGGTGCACTGTATATGGTACTCA	11 ± 0.33
TATTTCTTTTGGTTGGTGCATAAAATAATACAATAT [GTGCAC_site9916]	11.2 ± 0.59
AAATTCCACGGACACACACACATATAAATAAATAAA [CACACA_site4811]	8.23 ± 0.37
GAAAAATTAAAAATAACACACACATATATATATTTA [CACACA_site8896]	7.56 ± 0.4
CCATTAAGACACATTGCACACGTGCACCCATAGAAA [CACACA_site4388]	10.79 ± 0.021
TTTTTTTTTTTTGGTGCATGCACATTTTGTTTTTTT [TGCATGCA_site570]	9.85 ± 0.014
TTTGTGGTTACATGTGCACACACTTATTTCGTTCTT [CACACA_site1435]	9.38 ± 0.4
TTTCTAGTTACAAGAGTGCATAATATATAAAAATAA [GTGCAC_site9874]	10.9 ± 0.56
TATATATATATATTCACACATAAAAATAAAATAAAA [CACACA_site4774]	9.2 ± 0.13
TAAAACTTAATATAAACACACAAAAATTAATAAATA [CACACA_site4370]	7.62 ± 0.44
AGGTGCAAAAATAAAACATGCAAAAATAAAAATGAA [TGCATGCA_site502]	10.9 ± 0.65
ATATATATATATATTTGTACATAATATATATATGCA [XGTACX_site1795]	9.28 ± 0.48

Sequence	gcPBM binding intensity (ln)
TAAAAGAAATAAGGTGCACACATATACATATATATA [CACACA_site8037]	10.19 ± 0.071
TATTTTTATTTATAACGTACGAAAAATGTATATAAT [XGTACX_site703]	7.96 ± 0.35
AATATTTTTTTATAAACACACATATATATAAATATA [CACACA_site3524]	7.89 ± 0.33
ATATATATATATATAGTGCATAATGTTTTAATAGAT	11 ± 0.33
TTAACGTAAAATATAGTGCATAGTATCATATTGATA [GTGCAC_site9527]	9.5 ± 0.099
GAAATAAATATAATATATATATATATATATATATGT [TGCATGCA_negctrl_site216]	8.25 ± 0.38
AATAGTCGTGTGCATACACACCTTAACTATAATATA [CACACA_site6636]	8.83 ± 0.2
TGTCGGCTTAGATTAGTGCACTGAAAAATGAAGTAT [GTGCAC_site9919]	11.8 ± 0.28
TGAAAATATATAACGCGTACAAAAAGGAAATACAAT [XGTACX_site3534]	8.38 ± 0.64
ATGGATTTTACCATAGCACACATATATGAATATTTT [CACACA_site8535]	7.96 ± 0.54
GATTAACAACATATTAGTACATATATTATATATATA [XGTACX_site7646]	8.61 ± 0.23
AAAAACAAAATTTGGAGTACAGTTATAATATTATTA [XGTACX_site5245]	8 ± 0.24
TTTATATAAATTTAAGTGCAAAATGAACAAGTGAAA	10.1 ± 0.15
AATATGTTATAAATATGTTATAAATAATAAATAAAT [GTGCAC_negctrl_site135]	7.74 ± 0.62
ACCATATAATTTTTTTGTACATAATGATTTTTTTTT [XGTACX_site1104]	7.99 ± 0.45
TTATGAAAAAAATACTGTACACAATATGACGAAAGT [XGTACX_site2283]	8.46 ± 0.42
TATTCGTGCAATAATGGTACACTTATAAATTATTCA [XGTACX_site1430]	10.7 ± 0.71
AAATGAAATAAAATCATATATTTATAATTATTATAA [TGCATGCA_negctrl_site612]	7.27 ± 0.41
TGTATAACCTGTGTTACACACATTAAAATTTATATA [CACACA_site4449]	7.67 ± 0.46
TATATATATATCAAGTGTACTTGTGTTTGTAATATT [XGTACX_site8854]	9.165 ± 0.049
TACAAATATATAAAATGTACATATATATACATATTA [XGTACX_site3029]	7.46 ± 0.27

Source: the supplement of paper PMC11417369
